Data published in PubChem BioAssay (NCI).
The panel holds about 83,000 compounds, 20% with a hit somewhere; the sample as a whole holds those more often.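 Values shown are percent growth following 48 h exposure of cells in 96-well plates to a single concentration of compound; below 10 was considered active.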 Activity calls are given as the source filed them.

tested on: UACC-257 melanoma; assay: NCI-60 one-dose screen, 48 h (100 = growth as untreated, 0 = no growth, -100 = all killed); conditions: 10 µM unless noted

| SMILES | growth |
| --- | --- |
| COC(=O)c1ccc2c(c1)C(=O)c1c-2n(CCCN)c(=O)c2cc([N+](=O)[O-])ccc12 | -96.1% (active) |
| O=C(Nn1c2c(sc1=Nc1ccccc1)C(=O)c1ccccc1C2=O)c1cc2ccc1CCc1ccc(cc1)CC2 | 62.4% (inactive) |
| O=C(CN1C(=O)CCC1=O)Nc1ncc(Cc2ccc(F)cc2)s1 | 98.5% (inactive) |
| Nc1ncnc2c1N=C(c1ccc(Cl)cc1)CC(c1ccc3c(c1)OCO3)N2 (stereo not given) | 110% (inactive) |
| N#C/C(=C/c1ccc([N+](=O)[O-])cc1)n1nnc2cc(F)c(F)cc21 | 65.5% (inactive) |
| COc1ccc(C(=O)Nc2ncc(Cc3ccc(F)cc3)s2)cc1 | 56% (inactive) |
| CCN1CCN(Cc2cn(CC(=O)Nc3ccc4c(ccn4Cc4ccccc4)c3)nn2)CC1 | 103% (inactive) |
| CCOC(=O)C1=C(NC)OCC1=O | 92.5% (inactive) |
| CC(=O)c1cc(O)c2ccccc2c1O | 96.5% (inactive) |
| CC1(C)CC[C@]2(c3nnc(-c4ccncc4)o3)CC[C@H]3C(=CC[C@H]4[C@@]3(C)CC[C@H]3C(C)(C)C(=O)CC[C@]43C)[C@@H]2C1 | 70.6% (inactive) |
| CC(C)(C)n1cc(-c2ccnc(NCCCNS(=O)(=O)c3ccc(F)cc3)c2)c(-c2cccc(F)c2)n1 | 89.2% (inactive) |
| COc1cc(CNS(=O)(=O)c2ccc(C)cc2)ccc1OCc1cn(-c2ccc(Br)cc2)nn1 | 110% (inactive) |
| Cc1ccc(-c2csc(NC(=O)CN3CCN(c4cc5c(cc4F)c(=O)c(C(=O)O)cn5C4CC4)CC3)n2)cc1 | -12.9% (active) |
| CCCCCCCCCCCCCCCCCCOc1ccccc1CC(=O)OCC[N+]1(C)CCCC1 | 75.3% (inactive) |
| COc1ccc(-c2nc(/C=C3\SC(=NCc4ccccc4)NC3=O)c3ccccn23)cc1 | -17% (active) |
| COc1ccc2c3c([nH]c2c1)C(=O)c1nc(C)ccc1C3=O | 32.7% (inactive) |
| CN(CCOc1ccc(C#N)cc1)CCOc1ccc(C#N)cc1 | 65.8% (inactive) |
| CCN1C(=O)N(CC)C2C1NN=c1s/c(=C\c3cccc([N+](=O)[O-])c3)c(=O)n12 (stereo not given) | 59.7% (inactive) |

| SMILES | growth |
| --- | --- |
| O=C(CCCCCCN1CC(=O)N2[C@H](c3cc(Br)cs3)c3[nH]c4ccccc4c3C[C@H]2C1=O)NO | 27.7% (inactive) |
| Cc1ccc(/C=C2\CN(C(=O)OC(C)(C)C)C/C(=C\c3ccc(C)cc3)C2=O)cc1 | 79.4% (inactive) |
| CN(C)CCNC(=O)c1cccc(-c2cnc3ccc(-c4ccc5c(c4)OCO5)nn23)c1 | 108% (inactive) |
| Cn1c(=O)c2c(nc(NC3=NS(=O)(=O)c4ccccc43)n2CC(=O)N2CCc3ccccc32)n(C)c1=O | 94.9% (inactive) |
| Cc1ccc(NC(=S)NNC(=S)NNc2ccccc2)cc1C | 98.6% (inactive) |
| C=CCn1c(SCC(=O)Nc2ccc(C(=O)/C=C/c3cc4cc(OC)ccc4nc3Cl)cc2)nnc1-c1ccc(Br)cc1 | 79.8% (inactive) |
| CCCC(=O)NC(c1ccc2c(c1)OCO2)c1ccc2cccnc2c1O (stereo not given) | 19.1% (inactive) |
| c1ccc(C2=NN[C@H](c3cn(-c4ccccc4)nc3-c3ccccc3)C2)cc1 | 65.2% (inactive) |
| C[C@@H]1CCC[C@H]1CC(N)C(=O)O (stereo not given in full) | 106% (inactive) |
| O=C1c2cccnc2C(=O)c2c1c(C(=O)NCCCN1CCCCC1)c1ccccn21 | -82.8% (active) |
| CCCCCCCCn1ccc2cc(NC(=O)Cn3cc(CN4CCCCC4)nn3)ccc21 | -49.5% (active) |
| COC(C(=O)[C@@H](O)[C@@H](C)O)[C@@H]1Cc2cc3cc(O[C@H]4C[C@@H](O[C@H]5C[C@@H](O)[C@H](O)C(C)O5)[C@H](O)C(C)O4)c(C)c(O)c3c(O)c2C(=O)[C@H]1O[C@H]1C[C@@H](O[C@H]2C[C@@H](O[C@H]3C[C@@H](O)[C@H](OC)C(C)O3)[C@@H](O)C(C)O2)[C@H](O)C(C)O1 (stereo not given in full) | -21.7% (active) |
| CCCCN1C(=O)/C(=c2\sc3n(c2=O)C2C(NN=3)N(CC)C(=O)N2CC)c2ccccc21 (stereo not given) | -9.63% (active) |
| COc1ccc2c(O)c(/C=C3\N=Nc4ncccc43)oc2c1C[C@H]1CCNC[C@H]1F | -6.32% (active) |
| COc1ccc2c(O)c(/C=C3\N=Nc4ccccc43)oc2c1C[C@@H]1CCNC[C@H]1F | 77.2% (inactive) |
| COc1ccc(N2CCC(=O)NC2=S)cc1 | 108% (inactive) |
| CC(=O)OCc1nc(C#N)c(N(C)C)o1 | 92.8% (inactive) |
